# For some assays here: Measured potencies and affinities stand elsewhere.
# Legend:
# Design in all cases: scale not given: direction of the effect not stated beside the values
# [1] = molecular target: Protein translocase subunit SecA (Escherichia coli (strain K12)) (UniProt P10408); test: Assay to Identify E. coli SecA ATPase Inhibitors; type: functional; conditions: 30 µM
# [2] = molecular target: T1, Ubiquitin-activating enzyme e1, putative (Leishmania donovani (strain BPK282A1)) (UniProt E9BSI1); test: Leishmania donovani Ubiquitin Activating Enzyme (LdE1); type: functional; conditions: 30 µM
# T1 sequence (whole entry): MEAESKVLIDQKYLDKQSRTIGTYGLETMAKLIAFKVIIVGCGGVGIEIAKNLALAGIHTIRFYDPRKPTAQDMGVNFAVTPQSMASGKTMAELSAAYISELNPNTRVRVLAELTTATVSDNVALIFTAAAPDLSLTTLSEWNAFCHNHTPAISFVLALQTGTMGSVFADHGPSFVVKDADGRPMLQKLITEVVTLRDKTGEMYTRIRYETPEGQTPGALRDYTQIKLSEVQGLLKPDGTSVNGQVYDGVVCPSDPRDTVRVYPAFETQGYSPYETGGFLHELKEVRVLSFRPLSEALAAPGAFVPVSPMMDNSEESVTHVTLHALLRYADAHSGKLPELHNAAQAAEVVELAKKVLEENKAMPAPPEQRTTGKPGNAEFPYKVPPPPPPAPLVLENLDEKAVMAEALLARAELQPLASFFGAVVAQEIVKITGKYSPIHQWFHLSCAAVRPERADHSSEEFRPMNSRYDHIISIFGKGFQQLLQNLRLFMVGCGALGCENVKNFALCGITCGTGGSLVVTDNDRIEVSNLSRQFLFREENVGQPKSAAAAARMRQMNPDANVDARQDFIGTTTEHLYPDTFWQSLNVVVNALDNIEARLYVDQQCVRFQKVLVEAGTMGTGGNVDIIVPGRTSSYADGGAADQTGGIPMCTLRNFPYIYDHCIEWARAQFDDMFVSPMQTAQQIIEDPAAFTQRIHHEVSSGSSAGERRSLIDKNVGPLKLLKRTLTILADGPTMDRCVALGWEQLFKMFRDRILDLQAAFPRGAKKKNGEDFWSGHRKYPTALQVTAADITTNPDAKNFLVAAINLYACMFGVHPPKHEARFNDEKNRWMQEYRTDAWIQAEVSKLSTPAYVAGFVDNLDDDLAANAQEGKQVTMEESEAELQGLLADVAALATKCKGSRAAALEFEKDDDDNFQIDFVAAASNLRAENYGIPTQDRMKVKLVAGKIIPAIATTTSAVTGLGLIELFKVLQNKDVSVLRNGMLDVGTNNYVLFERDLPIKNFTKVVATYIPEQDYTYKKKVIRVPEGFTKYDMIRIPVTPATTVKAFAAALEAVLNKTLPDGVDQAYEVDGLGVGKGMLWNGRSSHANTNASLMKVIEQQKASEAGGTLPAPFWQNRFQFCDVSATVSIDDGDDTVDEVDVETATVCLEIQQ
# [3] = molecular target: AMP-activated protein kinase, AMPK (Homo sapiens) (UniProt P54646+O43741+P54619+Q9UGJ0+Q9Y478+Q13131+Q9UGI9); test: AMP-dependent Kinase enzyme assay. An in vitro enzyme assay that detects ADP turnover that is directly proportional to AMPK activity. This uses naive AMPK that is activated during the assay with MK-8722; type: functional; conditions: 30 µM
# [4] = molecular target: Sialic acid-binding Ig-like lectin 9 (Homo sapiens) (UniProt Q9Y336); test: Hs-Siglec9 ALPHAscreen SOP 20170721; conditions: 10 µM
# Trypanosoma cruzi = test: Trypanosoma cruzi phosphomannomutase and mannose-1-phosphate guanylyltransferase assay; type: functional; conditions: 10 µM
# [5] = molecular target: T2, Arginase-2, mitochondrial (Homo sapiens) (UniProt P78540); test: in vitro enzyme assay to detect the production of urea directly proportional to the activity of Arginase II; type: functional; conditions: 33.3 µM; also: in the data most compounds retested in dose-response had high values
# T2 sequence (whole entry): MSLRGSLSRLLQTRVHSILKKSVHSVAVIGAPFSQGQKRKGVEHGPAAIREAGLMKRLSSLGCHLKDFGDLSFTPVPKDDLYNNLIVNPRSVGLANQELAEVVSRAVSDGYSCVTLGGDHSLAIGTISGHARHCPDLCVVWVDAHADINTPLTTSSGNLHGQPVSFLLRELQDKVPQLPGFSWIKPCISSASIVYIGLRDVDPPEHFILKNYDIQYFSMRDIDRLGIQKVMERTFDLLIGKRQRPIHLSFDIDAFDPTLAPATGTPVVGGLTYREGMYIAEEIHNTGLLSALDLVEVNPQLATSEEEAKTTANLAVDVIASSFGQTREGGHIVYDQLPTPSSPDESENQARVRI
# [6] = molecular target: T3, Proteasome subunit beta (Trypanosoma cruzi) (UniProt O96673); test: Trypanosoma cruzi proteasome chymotrypsin-like activity (TcProtChymo) assay.; also: in the data most compounds retested in dose-response had high values; type: functional; conditions: 9.37 µM
# T3 sequence (whole entry): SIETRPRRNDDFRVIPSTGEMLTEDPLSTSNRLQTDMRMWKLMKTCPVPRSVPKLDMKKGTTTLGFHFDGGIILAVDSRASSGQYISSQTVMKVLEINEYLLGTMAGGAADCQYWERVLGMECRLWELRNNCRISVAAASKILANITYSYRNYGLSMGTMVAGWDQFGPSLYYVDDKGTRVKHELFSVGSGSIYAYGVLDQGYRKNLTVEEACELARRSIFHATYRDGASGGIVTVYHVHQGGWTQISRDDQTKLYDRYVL
# Homo sapiens = species on record: Homo sapiens; test: To identify inhibition of the IFN signalling (Jak-Stat) pathway via expression of an eGFP reporter gene under the control of an IFN-stimulated response element (ISRE) containing MxA promoter.; type: functional; conditions: 30 µM
# [7] = molecular target: T4, Tyrosyl-tRNA synthetase, putative (Trypanosoma cruzi (strain CL Brener)) (UniProt Q4DSP6); test: Trypanosoma cruzi tyrosyl tRNA synthetase (TcYRS) _High Tyrosine SOP; type: functional; conditions: 30 µM; also: in the data most compounds retested in dose-response had high values
# T4 sequence (whole entry): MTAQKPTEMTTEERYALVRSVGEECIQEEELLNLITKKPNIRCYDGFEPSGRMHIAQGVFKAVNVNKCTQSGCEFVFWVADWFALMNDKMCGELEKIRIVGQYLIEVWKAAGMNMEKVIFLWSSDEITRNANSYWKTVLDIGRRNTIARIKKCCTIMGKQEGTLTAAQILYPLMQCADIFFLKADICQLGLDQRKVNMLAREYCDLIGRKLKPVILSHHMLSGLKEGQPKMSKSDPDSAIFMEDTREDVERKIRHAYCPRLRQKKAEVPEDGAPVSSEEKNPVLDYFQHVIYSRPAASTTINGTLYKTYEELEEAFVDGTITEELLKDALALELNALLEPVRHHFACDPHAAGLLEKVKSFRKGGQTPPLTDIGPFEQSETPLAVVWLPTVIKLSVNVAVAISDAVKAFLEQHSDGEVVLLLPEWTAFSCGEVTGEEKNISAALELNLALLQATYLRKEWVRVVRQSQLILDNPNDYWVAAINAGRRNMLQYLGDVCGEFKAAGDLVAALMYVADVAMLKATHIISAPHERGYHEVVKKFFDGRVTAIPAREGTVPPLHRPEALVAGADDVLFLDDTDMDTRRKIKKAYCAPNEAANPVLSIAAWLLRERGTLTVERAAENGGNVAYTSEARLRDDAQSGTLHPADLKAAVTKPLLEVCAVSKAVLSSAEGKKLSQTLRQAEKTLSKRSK
# [8] = molecular target: T4, Tyrosyl-tRNA synthetase, putative (Trypanosoma cruzi (strain CL Brener)); test: Trypanosoma cruzi tyrosyl tRNA synthetase (TcYRS) SOP; type: functional; conditions: 30 µM
# [9] = molecular target: Chromo domain-containing protein 1 (Saccharomyces cerevisiae (strain ATCC 204508 / S288c) (Baker's yeast)) (UniProt P32657); test: ScCHD-1 Enzyme Inhibition Assay; type: functional; conditions: 30 µM; also: in the data most compounds retested in dose-response had high values
# Chain of Chromo domain-containing protein 1 (Saccharomyces cerevisiae (strain ATCC 204508 / S288c) (Baker's yeast)) (P32657 whole entry, the tested form may be a part): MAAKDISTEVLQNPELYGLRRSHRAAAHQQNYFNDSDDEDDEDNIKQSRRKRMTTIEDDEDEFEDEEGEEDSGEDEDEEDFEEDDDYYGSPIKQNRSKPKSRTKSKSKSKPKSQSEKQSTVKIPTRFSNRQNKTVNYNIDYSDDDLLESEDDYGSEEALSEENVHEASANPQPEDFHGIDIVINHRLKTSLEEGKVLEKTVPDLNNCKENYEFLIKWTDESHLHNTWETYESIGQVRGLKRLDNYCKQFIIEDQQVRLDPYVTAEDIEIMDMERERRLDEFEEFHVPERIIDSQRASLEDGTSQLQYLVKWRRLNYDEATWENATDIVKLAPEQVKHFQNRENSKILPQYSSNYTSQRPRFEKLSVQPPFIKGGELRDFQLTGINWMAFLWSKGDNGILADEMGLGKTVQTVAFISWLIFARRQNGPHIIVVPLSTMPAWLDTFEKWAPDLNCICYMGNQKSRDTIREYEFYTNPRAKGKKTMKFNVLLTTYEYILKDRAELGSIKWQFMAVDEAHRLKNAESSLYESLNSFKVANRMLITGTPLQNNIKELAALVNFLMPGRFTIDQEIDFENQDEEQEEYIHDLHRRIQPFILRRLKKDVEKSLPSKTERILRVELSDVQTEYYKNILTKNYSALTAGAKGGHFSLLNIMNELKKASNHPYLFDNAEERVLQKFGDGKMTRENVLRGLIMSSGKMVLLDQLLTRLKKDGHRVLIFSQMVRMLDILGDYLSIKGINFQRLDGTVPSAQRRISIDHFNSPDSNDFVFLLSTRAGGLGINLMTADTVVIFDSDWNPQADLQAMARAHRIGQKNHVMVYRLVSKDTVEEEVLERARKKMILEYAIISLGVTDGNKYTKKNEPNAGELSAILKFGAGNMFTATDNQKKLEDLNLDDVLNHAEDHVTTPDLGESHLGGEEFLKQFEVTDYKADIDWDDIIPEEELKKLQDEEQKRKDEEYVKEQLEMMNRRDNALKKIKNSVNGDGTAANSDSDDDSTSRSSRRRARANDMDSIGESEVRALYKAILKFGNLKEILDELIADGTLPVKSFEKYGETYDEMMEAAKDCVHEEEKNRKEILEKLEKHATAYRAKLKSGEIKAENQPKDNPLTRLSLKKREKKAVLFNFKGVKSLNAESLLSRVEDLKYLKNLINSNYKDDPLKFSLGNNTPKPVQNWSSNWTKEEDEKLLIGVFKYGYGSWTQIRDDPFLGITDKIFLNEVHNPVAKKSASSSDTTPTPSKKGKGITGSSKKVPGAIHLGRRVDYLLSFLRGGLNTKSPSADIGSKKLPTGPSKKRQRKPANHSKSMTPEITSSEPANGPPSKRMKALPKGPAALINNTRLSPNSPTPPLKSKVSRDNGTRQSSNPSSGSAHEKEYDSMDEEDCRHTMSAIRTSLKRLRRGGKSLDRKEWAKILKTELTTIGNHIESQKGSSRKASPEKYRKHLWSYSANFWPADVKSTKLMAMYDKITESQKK
# Chain of Sialic acid-binding Ig-like lectin 9 (Homo sapiens) (Q9Y336 whole entry): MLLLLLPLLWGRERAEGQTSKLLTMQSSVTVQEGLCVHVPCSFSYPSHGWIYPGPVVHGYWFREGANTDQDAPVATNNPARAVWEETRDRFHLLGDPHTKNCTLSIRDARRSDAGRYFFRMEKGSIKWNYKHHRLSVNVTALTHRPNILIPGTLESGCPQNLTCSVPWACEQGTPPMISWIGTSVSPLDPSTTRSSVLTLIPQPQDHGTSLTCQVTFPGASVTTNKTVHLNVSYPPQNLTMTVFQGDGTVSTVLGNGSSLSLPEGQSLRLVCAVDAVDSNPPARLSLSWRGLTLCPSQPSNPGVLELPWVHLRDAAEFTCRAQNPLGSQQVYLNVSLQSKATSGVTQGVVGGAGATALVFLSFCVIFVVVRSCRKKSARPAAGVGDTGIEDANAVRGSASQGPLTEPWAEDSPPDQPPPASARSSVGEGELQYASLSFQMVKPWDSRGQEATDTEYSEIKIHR
# Chain of Protein translocase subunit SecA (Escherichia coli (strain K12)) (P10408 whole entry): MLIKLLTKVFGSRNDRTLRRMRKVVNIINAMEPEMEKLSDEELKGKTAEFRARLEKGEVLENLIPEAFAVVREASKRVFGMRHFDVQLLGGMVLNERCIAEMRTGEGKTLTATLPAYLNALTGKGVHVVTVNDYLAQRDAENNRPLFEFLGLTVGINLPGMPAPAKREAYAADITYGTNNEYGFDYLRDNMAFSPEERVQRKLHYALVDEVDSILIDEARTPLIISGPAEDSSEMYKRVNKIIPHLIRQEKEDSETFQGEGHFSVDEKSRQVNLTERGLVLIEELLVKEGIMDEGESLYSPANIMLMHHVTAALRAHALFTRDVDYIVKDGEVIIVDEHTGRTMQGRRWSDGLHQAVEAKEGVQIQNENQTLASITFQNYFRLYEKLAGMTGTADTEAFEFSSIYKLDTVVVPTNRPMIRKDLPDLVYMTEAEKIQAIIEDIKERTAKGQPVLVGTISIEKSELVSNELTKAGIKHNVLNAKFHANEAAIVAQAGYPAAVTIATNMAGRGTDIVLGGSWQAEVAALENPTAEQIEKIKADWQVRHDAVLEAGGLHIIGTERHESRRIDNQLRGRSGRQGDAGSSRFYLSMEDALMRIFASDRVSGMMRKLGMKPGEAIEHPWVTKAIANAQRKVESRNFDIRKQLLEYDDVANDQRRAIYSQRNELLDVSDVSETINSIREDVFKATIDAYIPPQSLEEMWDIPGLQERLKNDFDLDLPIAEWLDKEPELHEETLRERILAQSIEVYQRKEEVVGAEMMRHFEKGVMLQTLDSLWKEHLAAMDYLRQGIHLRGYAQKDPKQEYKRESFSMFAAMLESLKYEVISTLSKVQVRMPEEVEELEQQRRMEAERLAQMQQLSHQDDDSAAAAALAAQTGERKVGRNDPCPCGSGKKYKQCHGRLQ
SMILES,Percent Effect [1] [%],Percent Effect [2] [%],Percent Effect [3] [%],Percent Effect [4] [%],Percent Effect (Trypanosoma cruzi) [%],Percent Effect [5] [%],Percent Effect [6] [%],Percent Effect (Homo sapiens) [%],Percent Effect [7] [%],Percent Effect [8] [%],Percent Effect [9] [%]
O=C(Cn1ccnc1)N1C[C@@H]2CC[C@H](Oc3ccccc3Cl)[C@@H]2C1,-7.33,-4.05,13.2,1.9,0.198,-3.94,-1.09,31.6,0,-1.3,1.94
O=C1CC2(CCN(CCO)CC2)CN1Cc1cc(F)cc(F)c1,-3.75,6.94,-9.77,27.6,4.18,13.7,11.2,-13.2,2.1,10.3,-9.52
CC(C)c1noc(C(C)N2CCN(Cc3ccsc3)CC2)n1 (configuration not stated),-4.95,7.89,-4.06,-4.87,-3.46,3.6,-2.45,-18.3,4.43,3.7,4.12
O=C(CCc1nc2cccnc2[nH]1)NCc1cccnc1,-3.19,25.3,-5.37,0.97,3.34,-0.88,15.5,9.81,8.47,15.4,-10.2
Cc1n[nH]c(C)c1C1CCCN1C(=O)NCC(=O)NC(C)(C)C (configuration not stated),-4.22,0,26.9,3.62,-6.86,2.27,3.9,0.328,1.07,2.5,-0.359
Cc1nocc1C(=O)N1CCc2c(CN(C)C(C)C)n[nH]c2C1,1.54,11,-4.98,8.21,3.77,-0.798,20.3,21,5.21,13.6,-3.84
COCC(=O)NCc1cccc(Br)c1,-0.913,18.4,-5.98,-7.74,4.89,1.92,11.4,13.3,4.41,19.5,-12.7
CC(Cc1ccco1)NC(=O)Nc1ccc(N2CCOCC2)nc1 (configuration not stated),-3.25,15.8,-15.8,11.3,1.5,0.383,11.2,-9.28,3.43,19.5,-11.4
CN(Cc1ccc(F)cc1)C(=O)NCc1nnc2n1CCCCC2,-8.45,12.7,-3.69,5.52,10.5,-6.08,7.62,15.3,6.4,13.9,-15
Cc1cc(CN(C)Cc2cc3c(cc2OC(F)F)OCO3)on1,-6.72,2.7,1.74,-1.22,-0.684,3.23,5.24,-2.07,0,1.24,-2.37
CC(C)CC1SCC(=O)Nc2c1cnn2C(C)C (configuration not stated),-3.15,22.7,1.11,2.31,4.71,-4.05,16.3,5.92,7.41,20.5,-5.98
COCC1c2nnn(CC3CC3)c2CCN1C(=O)Cc1cccs1 (configuration not stated),1.82,2.7,-8.03,6.62,4.59,13.7,17.2,7.37,4.3,-58,-3.81
O=C(c1cn(-c2cc(N3CCOCC3)ncn2)cn1)N1CCSCC1,-3.27,8.22,-3.63,4.82,1.18,4.09,25,8.07,9.68,15,-5.28
c1cnc2c(c1)cc([C@H]1CCCO1)n2CCN1CCCCC1,4.1,9.46,12,-7.44,-7.91,-0.232,9.52,7.5,2.15,3.9,-12.4
COCCC(=O)Nc1ccnc(Oc2ccccc2)c1,2.99,-5.26,0.138,-14,-6.91,7.1,15.4,19.5,1.06,7.79,-6.2
CC(C)c1nc(C2CCCN2C(=O)c2ccc(N(C)C)nn2)no1 (configuration not stated),-0.476,16.2,-4.5,-2.95,0.0929,-4.25,6.1,24.1,3.96,15.8,-5.4
CC(=O)N(C)c1nc(CN2CCCCC2Cn2cncn2)cs1 (configuration not stated),-8.24,7.79,-1,0.729,-5.99,-1.42,7.43,27.8,5.83,7.32,-6.12
Cn1cnnc1C1CCN(C(=O)CCCOc2ccccc2F)CC1,-5.06,10.4,-2,4.13,-7.87,4.98,2.53,14.2,3.88,7.32,-2.08
COCCN1CCN(CCS(=O)(=O)C(F)(F)F)CC1C (configuration not stated),-3.49,8.11,-8.33,4.35,-3.62,-4.25,0.179,25.8,2.97,11,9.67
Cc1noc(Cl)c1CC(=O)N1CCCC(n2cccn2)C1 (configuration not stated),-7.2,15.8,-1.76,0.841,-0.0934,-3.96,0.592,-4.99,10.3,16.1,1.45
CN(CCOc1cccc(CNC(=O)C2CC2)c1)C1CCOCC1,-3.16,0,2.77,-1.13,4.44,3.33,-3.45,-3.27,-0.529,2.44,0.329
COCCN1CCC(NC(=O)C2(c3cc(C)cc(C)c3)CC2)CC1,-5.08,0,-4.53,-1.6,-1.59,0.719,-1.95,-10.6,1.48,-1.24,6.15

# Reference: ChEMBL document CHEMBL3988442, “University of Dundee, Small-Polar-MMV Screening Library” (2021)
